Our source for the z-score values is PubChem BioAssay AID1259389 (Center for Chemical Genomics, University of Michigan, 2018).

Among all 100,000 compounds or so, about 620 (0.62%) were called active. Rule for the calls: active = z-score of 3 or more in at least 2 runs; inactive = the rest. The sample as a whole holds a higher share of actives than the screen did.

This assay in a line: TAR RNA-Tat peptide displacers, HIV-1, primary screen, biochemical, FRET, FAM/TAMRA-labeled Tat (AID 1259389). As to conditions: HIV-1 TAR RNA, Tat peptide displacement FRET; hits give high values.
`O=c1c2ccccc2nc2sc(Nc3ccc4c(c3)OCO4)nn12`: the z-score was 18.8 (active).

For `COc1ccccc1N1CCN(Cc2cc(=O)n3nc(C4CCCCC4)sc3n2)CC1`, the z-score was 0.09 (inactive).

On to `O=C(NCc1ccc2c(c1)OCO2)c1sc2ncccc2c1-n1cccc1`, for which the z-score is 0.34 (inactive).

In the case of `CC1CCCCN1CCCNC(=O)c1noc2c1CCc1sccc1-2` (stereo not given), the z-score was 1.13 (inactive).

With `COc1cccc(-c2nc(-c3cc4cc(C)ccc4[nH]c3=O)no2)c1`, the z-score is 0.22 (inactive).

As to `CCC1CN(C(=O)Nc2ccccc2)c2ccccc2O1` (stereo not given), the z-score was 1.11 (inactive).

As for `Cc1nnc2sc(-c3ccco3)nn12`, the z-score was -1.16 (inactive).

On to `CCOC(=O)C1=C(C)NC2=C(C(=O)C(C(=O)OC)C(C)C2)C1c1ccc(C)s1` (stereo not given), for which the z-score was 1.89 (inactive).

As for `Cc1cc(-c2ccc(S(=O)(=O)N3CCc4ccccc4C3)s2)on1`, the z-score is 0.06 (inactive).

In the case of `C#CCSc1nc2c(c(=O)[nH]1)C(c1ccc(O)c(O)c1)CC(=O)N2` (stereo not given), the z-score was 26.9 (active).

As to `COC(=O)c1cccc(N2C(=O)C3C4C=CC(CC4)C3C2=O)c1` (stereo not given), the z-score is -0.18 (inactive).

As to `CCCOC(=O)C1=C(C)Nc2nnnn2C1c1cc(Br)ccc1OC` (stereo not given), the z-score was -6.75 (inactive).

Regarding `O=C(CSc1ccc(-c2ccccn2)nn1)Nc1ccccc1`, the z-score was 2.09 (inactive).

Turning to `O=C(CSc1nnc(-c2ccco2)c(-c2ccco2)n1)Nc1ccc(Br)cc1`, the z-score was 24.6 (active).

For the molecule `Cc1cc(NCc2cccs2)n2nc(Cc3cccc(F)c3)nc2n1`, the z-score was 1.34 (inactive).

For the molecule `c1ccc(-c2nnc3sc(-c4ccc5c(c4)OCCO5)nn23)cc1`, the z-score is -0.37 (inactive).

As for `CC1CCCCC1NC(=O)C1(C)Cn2c(cc3sccc32)C(=O)N1Cc1ccco1` (stereo not given), the z-score is 2.7 (inactive).

`Cc1cc(C)cc(NC2c3ncccc3C(=O)N2c2ccccc2)c1` (stereo not given): the z-score is -1.21 (inactive).

Take `O=C(Cn1c(=O)sc2ccccc21)NCCC1=CCCCC1`: the z-score was 0.76 (inactive).

For the molecule `O=C1c2ccc(O)cc2O[C@H](c2cc(O)c(O)c(O)c2)[C@H]1O`, the z-score was 9.31 (active).

In the case of `O=C(c1cc(-c2ccccc2)n[nH]1)N1CCn2c1nc1ccccc12`, the z-score is 0.42 (inactive).

Take `Cc1cccc(C)c1OCc1cc(=O)n2nc(-c3ccco3)sc2n1`: the z-score is 36.5 (active).

Turning to `CCCCc1nn2c(=O)cc(CSc3n[nH]c(CC(C)C)n3)nc2s1`, the z-score was -1.13 (inactive).

For `CC1CCC(NC(=O)C2(C)Cn3c(cc4occc43)C(=O)N2CCN(C)C2CCCCC2)CC1` (stereo not given), the z-score was 0.99 (inactive).

As for `O=C1C(=O)N(CCCN2CCOCC2)C(c2ccc(F)cc2)/C1=C(\O)c1ccc(F)cc1` (stereo not given), the z-score was -0.23 (inactive).
